The source made the active and inactive calls. Unless noted, no rule for the calls is given here.

A short description of assay [1]: compound effects on lung adenocarcinoma cell viability – A549, calcein-AM fluorescence, 48 h, basal, profiling panel (AID 1162). Also: test concentration not given here. To be noted: higher = more signal.
Assay [2] in a line: compound effects on differentiated 3T3-L1 adipocyte viability – cell-based, 3T3-L1 adipocytes, calcein-AM fluorescence, 48 h, basal, profiling panel (AID 1163). Also: test concentration not given here. The note with it: 3T3-L1 adipocytes viability, higher = more signal.
The nature of assay [3]: compound effects on hepatocellular carcinoma cell viability – HepG2, calcein-AM fluorescence, 48 h, basal, profiling panel (AID 1164). Also: test concentration not given here. The note with it: higher = more signal.
The nature of assay [4]: compound effects on multiple myeloma cell viability – MM1S, calcein-AM fluorescence, 48 h, basal, profiling panel (AID 1165).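 Also: viability of MM1S multiple myeloma cells under basal unstimulated conditions; test concentration not given here.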 To be noted: higher = more signal.
Assay [5] is described as follows: calcein-AM signal in unstimulated myeloma cells – cell-based, calcein-AM fluorescence, 48 h, PK04 Diversity Set, profiling panel (AID 1166).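 Also: cells grown under basal conditions without added stimulus; test concentration not given here.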 To be noted: RPMI8226 myeloma viability, higher = more signal.
A short description of assay [6]: JC-1 mitochondrial signal, unstimulated HepG2 cells – cell-based, JC-1 fluorescence, 24 h, 100 nL compound, profiling panel (AID 1167). Also: test concentration not given here. To be noted: HepG2 mitochondrial potential, higher = more signal.
Assay [7] in a line: JC-1 mitochondrial signal, unstimulated adipocytes – cell-based, JC-1 fluorescence, 3T3-L1 adipocytes, 24 h, 100 nL compound, profiling panel (AID 1168). Also: test concentration not given here. The note with it: JC-1 mitochondrial fluorescence, higher = more signal, called active from +8 up or from −8 down.
Assay [8] in a line: JC-1 mitochondrial signal, unstimulated myeloma cells – cell-based, JC-1 fluorescence, RPMI8226, 24 h, 100 nL compound, profiling panel (AID 1169). Also: test concentration not given here. To be noted: JC-1 mitochondrial potential fluorescence, higher = more signal.
The nature of assay [9]: JC-1 mitochondrial signal, unstimulated MM1S myeloma – cell-based, JC-1 fluorescence, 24 h, 100 nL compound, profiling panel (AID 1170). Also: test concentration not given here. To be noted: MM1S mitochondrial potential, higher = more signal.
Assay [10] can be described thus: resazurin metabolic signal in A549 cells – cell-based, resazurin fluorescence, 24 h, PK04 Diversity Set, profiling panel (AID 1171). Also: test concentration not given here. The note with it: A549 viability, higher = more signal, called active from +8 up or from −8 down. In general terms: Alamar Blue is a resazurin reagent that responds to reducing activity.
Assay [11] can be described thus: resazurin metabolic signal in HepG2 cells – cell-based, resazurin fluorescence, 24 h, PK04 Diversity Set, profiling panel (AID 1172). Also: test concentration not given here. The note with it: HepG2 viability, higher = more signal.
A short description of assay [12]: budding yeast growth changes without added modifier – OD600, strain BY4716, 24 h, basal condition, primary screen (AID 1173). The note with it: S. cerevisiae BY4716 growth, OD600, 24 h; higher = more signal, called active from +8 up or from −8 down.
Assay [13] can be described thus: viability profiling in MM1S myeloma cells – cell-based, resazurin fluorescence, basal, 24 h, PK04 Diversity Set, profiling panel (AID 1174). Also: test concentration not given here. To be noted: higher = more signal, called active from +8 up or from −8 down.
For assay [14], the target named is Dihydroorotate dehydrogenase (quinone), mitochondrial (Plasmodium falciparum (isolate 3D7)) (UniProt Q08210). Put plainly: inhibition of P. falciparum DHODH – biochemical, C-terminal His tag, absorbance 600 nm, primary screen (AID 1175).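 Also: recombinant parasite enzyme with a five histidine tag at its C terminus; test concentration not given here.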 To be noted: PfDHODH enzyme, DCIP absorbance 600 nm; higher = more signal, called active from +8 up or from −8 down.
Assay [15] in a line: inhibition of PAO1 biofilm formation – strain PAO1, LB-PBS medium, absorbance 600 nm, primary screen (AID 1176). Also: test concentration not given here. To be noted: P. aeruginosa PAO1 growth/biofilm, A600, 12 h; higher = more signal.
A short description of assay [16]: growth modulation of vineyard yeast isolate – strain RM11-1a, OD600, basal, 24 h, primary screen (AID 1177).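 Also: cultures grown under basal conditions with no added stressor; test concentration not given here.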 To be noted: S. cerevisiae RM11-1a growth, OD600, 24 h; higher = more signal, called active from +8 up or from −8 down.
A short description of assay [17]: growth of efflux-deficient E. coli DRC39 – strain DRC39, OD650, 24 h, E. coli filamentation inducers, primary screen (AID 1178).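 Also: growth measured as culture turbidity by optical density at 650 nm; test concentration not given here.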 To be noted: E. coli DRC39 acrAB, higher = more signal, called active from +8 up or from −8 down.
Assay [18] can be described thus: growth of efflux-deficient E. coli DRC39 – strain DRC39, OD650, 48 h, E. coli filamentation inducers, primary screen (AID 1179).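 Also: screen aims at cell division blockers that make cells filament.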 To be noted: E. coli DRC39 delta-acrAB growth, higher = more signal, called active from +8 up or from −8 down.
Assay [19] is described as follows: viability profiling in RPMI8226 myeloma cells – cell-based, resazurin fluorescence, basal, 24 h, PK04 Diversity Set, profiling panel (AID 1180).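 Also: RPMI8826 multiple myeloma cell line at 5000 cells per well; test concentration not given here.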 To be noted: higher = more signal.
Assay [20] has as its target E3 ubiquitin-protein ligase XIAP (Homo sapiens) (UniProt P98170). The assay is described as follows: small molecules binding XIAP protein – biophysical, small-molecule microarray, fluorescence 635 nm, primary screen (AID 1181).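 Also: score merges 667 nm emission and signal to noise over triplicate slides.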 To be noted: higher = more signal.

Dihydroorotate dehydrogenase (quinone), mitochondrial (Plasmodium falciparum (isolate 3D7)), sequence (Q08210 whole entry, looked up): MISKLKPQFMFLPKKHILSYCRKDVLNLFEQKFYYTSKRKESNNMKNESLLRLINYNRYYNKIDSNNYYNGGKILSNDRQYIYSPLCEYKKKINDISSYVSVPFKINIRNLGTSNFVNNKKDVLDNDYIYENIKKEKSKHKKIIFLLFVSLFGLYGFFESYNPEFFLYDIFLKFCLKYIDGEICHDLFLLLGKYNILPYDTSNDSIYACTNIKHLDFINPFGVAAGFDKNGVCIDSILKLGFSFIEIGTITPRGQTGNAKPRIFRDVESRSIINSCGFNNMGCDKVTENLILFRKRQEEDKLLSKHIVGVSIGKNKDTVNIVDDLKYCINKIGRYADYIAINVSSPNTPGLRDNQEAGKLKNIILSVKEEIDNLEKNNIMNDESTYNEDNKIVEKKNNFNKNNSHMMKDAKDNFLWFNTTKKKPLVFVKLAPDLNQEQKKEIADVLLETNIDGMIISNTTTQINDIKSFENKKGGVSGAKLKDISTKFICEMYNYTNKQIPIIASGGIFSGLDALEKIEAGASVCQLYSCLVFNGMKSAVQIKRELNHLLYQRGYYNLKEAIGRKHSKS
E3 ubiquitin-protein ligase XIAP (Homo sapiens), sequence (P98170 whole entry, looked up): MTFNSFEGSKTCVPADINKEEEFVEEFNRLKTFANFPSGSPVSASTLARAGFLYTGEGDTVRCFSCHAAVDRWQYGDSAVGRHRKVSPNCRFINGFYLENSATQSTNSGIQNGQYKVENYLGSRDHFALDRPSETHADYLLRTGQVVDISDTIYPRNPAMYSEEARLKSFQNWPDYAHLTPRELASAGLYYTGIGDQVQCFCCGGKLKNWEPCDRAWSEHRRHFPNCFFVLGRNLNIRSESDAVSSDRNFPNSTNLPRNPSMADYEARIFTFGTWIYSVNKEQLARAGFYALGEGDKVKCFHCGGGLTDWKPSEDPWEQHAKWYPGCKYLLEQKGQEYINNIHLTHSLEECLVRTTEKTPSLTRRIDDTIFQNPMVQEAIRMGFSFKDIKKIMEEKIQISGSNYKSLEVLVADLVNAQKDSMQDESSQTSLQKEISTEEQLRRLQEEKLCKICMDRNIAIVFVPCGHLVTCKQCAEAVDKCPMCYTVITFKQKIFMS

For the compound `C=C(C(=O)CC[C@H](OC(=O)c1ccccc1-c1ccccc1C(=O)O)c1ccc(CO)o1)C(C)C`, the z-score in assay [1] is -0.473; in assay [2], -0.284; in assay [3] it was -0.396; in assay [4], -0.263; in assay [5], 0.0025; in assay [6], -0.906. Moreover, the z-score is -0.244 (inactive) in assay [7]; 0.374 in [8]; 0.668 in assay [9]; 0.529 (inactive) in assay [10]; -0.256 in assay [11]; 0.656 (inactive) in assay [12]. In addition, the z-score in assay [13] is 0.192 (inactive); in [15], 0.98 (inactive); in assay [16] it was 1.73 (inactive); in assay [17], 0.101 (inactive); in assay [18], 0.0357 (inactive); in assay [19], 0.951. Further, the composite z-score is -0.976 (inactive) in [14] and -0.153 in assay [20].

For the compound `CCCC=C(CCC)[C@@H](NS(=O)(=O)c1ccc(-c2ccccc2)cc1)c1ccc(C(=O)OC)cc1`, the z-score in assay [1] is -1.34; in assay [2] it was 0.906; in [3] it was -1.52; in assay [4], -1.18; in assay [5] it was -2.93; in [6] it was -4.34. Further, the z-score in assay [7] is 0.0846 (inactive); in [8] it was 0.326; in assay [9], -1.78; in assay [10] it was 1.35 (inactive); in assay [11], 0.0252; in assay [12] it was 1.72 (inactive). Also, the z-score in assay [13] was 0.303 (inactive); in assay [15] it was 2.67 (inactive); in assay [16], 0.239 (inactive); in assay [17], -0.811 (inactive); in [18], -0.299 (inactive); in assay [19] it was 0.305. Besides, the composite z-score is -4.09 (inactive) in assay [14] and -0.0948 in assay [20].

Turning to `[N-]=[N+]=NCc1ccccc1[C@H]1OC(c2ccc(OCCCO)cc2)=N[C@@]1(Cc1ccccc1N=[N+]=[N-])C(=O)NCc1ccccc1`, the z-score is -0.741 in assay [1]; 0.236 in assay [2]; -0.946 in [3]; -2.4 in assay [4]; -3.8 in assay [5]; 0.37 in [6]. In addition, the z-score in [7] is -0.296 (inactive); in assay [8], -1.02; in assay [9] it was -1.38; in assay [10], 0.0642 (inactive); in [11] it was -0.494; in assay [12], 0.745 (inactive). Also, the z-score was -2.31 (inactive) in assay [13]; 2.26 (inactive) in [15]; 1.95 (inactive) in assay [16]; 0.134 (inactive) in [17]; -0.321 (inactive) in assay [18]; -1.52 in [19]. Besides, the composite z-score in assay [14] was 0.545 (inactive); in [20], -0.117.

For `O=C1C[C@@](C(=O)NC2CC2)(c2ccc([N+](=O)[O-])cc2)[C@@H](c2ccc(CO)cc2I)N1CC12CC3CC(CC(C3)C1)C2`, the z-score in [1] is -2.31; in assay [2] it was -0.375; in assay [3] it was -5.04; in [4], -3.83; in assay [5], -4.33; in assay [6], -2.32. The z-score in assay [7] is -0.869 (inactive); in assay [8] it was -1.02; in assay [9], -2.4; in assay [10], -3.35 (inactive); in assay [11], -3.54; in assay [12], 0.579 (inactive). Also, the z-score was -6.88 (inactive) in assay [13]; 1.2 (inactive) in [15]; 2.54 (inactive) in [16]; -0.56 (inactive) in [17]; -0.869 (inactive) in assay [18]; -5.45 in assay [19]. Besides, the composite z-score in [14] is 1.59 (inactive); in assay [20] it was -0.095.

Take `CCOC(=O)C[C@H]1[C@H](OC(=O)c2ccccc2-c2ccccc2)[C@@H](NC(=O)c2ccc(-c3ccccc3)cc2)c2cc(OCCCO)ccc2N1C(=O)Cc1ccc(OC)cc1`: the z-score in assay [1] is -0.183; in [2], -0.367; in [3], 0.29; in [4], 0.0542; in [5], -0.997; in assay [6], 0.181. Besides, the z-score is -0.421 (inactive) in assay [7]; -0.616 in assay [8]; 0.103 in assay [9]; 0.0911 (inactive) in assay [10]; -0.235 in assay [11]; -0.034 (inactive) in assay [12]. Further, the z-score is -0.0275 (inactive) in [13]; 0.2 (inactive) in assay [15]; -0.28 (inactive) in assay [16]; -0.489 (inactive) in assay [17]; -0.628 (inactive) in assay [18]; 0.364 in [19]. The composite z-score is -1.29 (inactive) in assay [14] and -0.16 in assay [20].

With `COCCOC(=O)N1C(=O)[C@@]2(c3cc(C#CCC(C(=O)OC)C(=O)OC)ccc31)[C@H](c1ccccc1OCCO)N1[C@H](c3ccccc3)[C@H](c3ccccc3)OC(=O)[C@H]1[C@@H]2C(=O)N1CCCCCCC1`, the z-score in assay [1] is 0.579; in assay [2], -0.219; in [3], 0.779; in [4], -0.895; in assay [5], 0.103; in [6] it was 0.335. The z-score was 2.19 (inactive) in assay [7]; -0.641 in assay [8]; -1.34 in assay [9]; 0.719 (inactive) in assay [10]; 1.16 in assay [11]; 1.29 (inactive) in assay [12]. Moreover, the z-score in assay [13] was 0.883 (inactive); in assay [15], 1.48 (inactive); in [16] it was 2.14 (inactive); in assay [17] it was 0.189 (inactive); in [18], 0.364 (inactive); in [19] it was 1.58. For the same compound, the composite z-score in assay [14] was 0.243 (inactive); in assay [20], 0.361.

(Values after PubChem BioAssay.)
